Data taken from PubChem BioAssay AID1159580 (chemical genetic matrix, 2015).
“And” between values parts separate entries of the source, which are not always exact repeats. Identical values can stand only once. The whole screen tested about 5,500 compounds, of which about 2,000 (36%) were called active. About 18% were inconclusive and are not listed. No stated cut-off is given here; in the data, active means normalized growth mostly below about 0.91 (no sharp cut-off); inconclusive means no clear call, values can overlap the other calls; inactive means mostly above about 0.92. Some of the results follow.

Experiment: chemical genetic growth profiling, strain panel (AID 1159580);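 further: tested at 20 µM; growth read once vehicle control cultures reached saturation at 30 °C; 1 = growth at the plate median or of vehicle wells; lower values mean less growth of the strain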
Settings: S. cerevisiae deletion strains, growth OD

Measured: normalized growth

CC(Oc1ccccc1)C(=O)N[C@@H]1C(=O)N2[C@@H]1SC(C)(C)[C@@H]2C(=O)O (some centres not stated)
inactive: locus YAL013W, strain DEP1, hits give low values 1.01 | locus YAL021C, strain ccr4, hits give low values 1 | locus YAL026C, strain drs2, hits give low values 1.01 | locus YAL030W, strain snc1, hits give low values 0.987 | locus YBL061C, strain skt5, hits give low values 1 | locus YBR009C, strain hhf1, hits give low values 0.997 | locus YBR021W, strain FUR4, hits give low values 0.999 | locus YBR023C, strain chs3, hits give low values 0.998 | locus YBR171W, strain sec66, hits give low values 0.984 | locus YBR229C, strain ROT2, hits give low values 1.01 | locus YBR231C, strain swc5, hits give low values 0.995 | locus YBR279W, strain paf1, hits give low values 1.01 | locus YCL011C, strain gbp2, hits give low values 0.988 | locus YCL016C, strain dcc1, hits give low values 0.988 | locus YCL029C, strain bik1, hits give low values 1.04 | locus YCL061C, strain MRC1, hits give low values 0.998 | locus YCL069W, strain vba3, hits give low values 0.981 | locus YCR088W, strain abp1, hits give low values 0.995 | locus YDL005C, strain med2, hits give low values 0.999 | locus YDL035C, strain GPR1, hits give low values 1.01 | locus YDL040C, strain nat1, hits give low values 0.995 | locus YDL074C, strain BRE1, hits give low values 1.01 | locus YDL101C, strain DUN1, hits give low values 1.02 | locus YDL134C, strain PPH21, hits give low values 1.02 | locus YDL185W, strain tfp1, hits give low values 1.02 | locus YDL192W, strain arf1, hits give low values 1.02 | locus YDR001C, strain nth1, hits give low values 0.994 | locus YDR069C, strain doa4, hits give low values 1 | locus YDR101C, strain arx1, hits give low values 1.01 | locus YDR137W, strain rgp1, hits give low values 1 | locus YDR150W, strain NUM1, hits give low values 1.01 | locus YDR159W, strain sac3, hits give low values 1.02 | locus YDR162C, strain NBP2, hits give low values 1.02 | locus YDR195W, strain ref2 1 | locus YDR297W, strain sur2, hits give low values 0.994 | locus YDR318W, strain mcm21, hits give low values 1.03 | locus YDR334W, strain swr1, hits give low values 0.995 | locus YDR335W, strain msn5, hits give low values 0.996 | locus YDR388W, hits give low values 1.02 | locus YDR392W, strain spt3, hits give low values 0.947 | locus YDR502C, strain sam2, hits give low values 1.01 | locus YEL003W, strain gim4, hits give low values 0.993 | locus YEL037C, strain rad23, hits give low values 0.997 | locus YEL061C, strain CIN8 (second series), hits give low values 0.988 | locus YEL061C, strain CIN8, hits give low values 1.01 | locus YER015W, strain faa2, hits give low values 1 | locus YER016W, strain bim1, hits give low values 1 | locus YER110C, hits give low values 1.03 | locus YER111C, strain swi4, hits give low values 1.01 | locus YER155C, strain BEM2 (second series), hits give low values 0.994 | locus YER155C, strain BEM2, hits give low values 0.998 | locus YER167W, strain BCK2, hits give low values 1.01 | locus YFR010W, strain ubp6, hits give low values 0.997 | locus YGL078C, strain dbp3, hits give low values 1.02 | locus YGL086W, strain mad1, hits give low values 1.01 | locus YGL167C, strain pmr1, hits give low values 0.999 | locus YGL173C, strain kem1, hits give low values 1.01 | locus YGL227W, strain vid30, hits give low values 0.988 | locus YGL240W, strain doc1, hits give low values 1 | locus YGL248W, strain PDE1, hits give low values 1.01 | locus YGL253W, strain hxk2, hits give low values 0.994 | locus YGR078C, strain PAC10, hits give low values 1.01 | locus YGR135W, strain pre9, hits give low values 1.02 | locus YGR229C, strain SMI1, hits give low values 0.999 | locus YGR252W, strain gcn5, hits give low values 0.994 | locus YHR013C, strain ard1, hits give low values 0.984 | locus YHR027C, strain rpn1, hits give low values 0.999 | locus YHR030C, strain SLT2, hits give low values 1.01 and 1.04 | locus YHR079C, strain IRE1 (second series), hits give low values 1.02 | locus YHR079C, strain IRE1, hits give low values 0.999 | locus YHR094C, strain hxt1, hits give low values 1.02 | locus YHR129C, strain ARP1, hits give low values 1.01 | locus YHR142W, strain chs7, hits give low values 0.979 | locus YHR200W, strain rpn10, hits give low values 1.02 | locus YIL066C, strain RNR3, hits give low values 1.01 | locus YIL073C, strain SPO22, hits give low values 1.06 | locus YIL125W, strain kgd1, hits give low values 1.01 | locus YIR030C, strain dcg1, hits give low values 1.02 | locus YJL092W, strain hpr5, hits give low values 0.993 | locus YJL095W, strain BCK1 (second series), hits give low values 0.995 | locus YJL095W, strain BCK1, hits give low values 1.04 | locus YJL115W, strain asf1, hits give low values 0.999 | locus YJL129C, strain trk1, hits give low values 1 | locus YJL134W, strain LCB3, hits give low values 1.01 | locus YJL154C, strain vps35, hits give low values 0.991 | locus YJL164C, strain tpk1, hits give low values 0.999 | locus YJL166W, strain qcr8, hits give low values 0.986 | locus YJL168C, strain set2, hits give low values 1.02 | locus YJL187C, strain SWE1 (second series), hits give low values 1.02 | locus YJL187C, strain SWE1, hits give low values 0.997 | locus YJR043C, strain POL32, hits give low values 1.01 | locus YJR066W, strain TOR1, hits give low values 0.966
